The values that follow come from PubChem BioAssay (NCI).

The panel holds about 79,000 compounds, 15% with a hit somewhere; the sample as a whole holds those more often. Values without a mark were called inactive. Active and inactive are the calls of the source. No stated cut-off is given here; in the data, active means growth inhibition above about 70%; inactive means the rest.

Assay [1] in a line: NCI Yeast Anticancer Drug Screen. Data for the rad50 strain (AID 155).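 Further: 0% = growth of vehicle-only cultures of the same strain.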 To be noted: S. cerevisiae rad50 strain growth inhibition, stronger effect = higher value. The method in brief:
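Genetically altered yeast (DNA repair pathway); compound treatment; growth inhibition vs vehicle ctrl.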

Assay [2] can be described thus: NCI Yeast Anticancer Drug Screen. Data for the mec2-1 strain (AID 157). To be noted: S. cerevisiae mec2-1 strain, stronger effect = higher value. In outline:
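Using mec2-1 yeast: add compound, measure growth, express inhibition versus vehicle-treated cultures.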

Assay [3] can be described thus: NCI Yeast Anticancer Drug Screen. Data for the sgs1 mgt1 strain (AID 161).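 Further: 0% = growth of cultures given vehicle only.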 The note with it: S. cerevisiae sgs1 mgt1 strain, stronger effect = higher value. The method in brief:
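Yeast cells carrying a defined DNA-repair defect were exposed to test compounds. Growth inhibition was measured relative to vehicle-treated controls.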

Assay [4] can be described thus: NCI Yeast Anticancer Drug Screen. Data for the cln2 rad14 strain (AID 165).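 Further: 0% = growth equal to vehicle treated cultures.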 To be noted: S. cerevisiae cln2 rad14 strain, stronger effect = higher value. The method in brief:
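Yeast strain cln2 rad14, bearing defects in cell cycle control and DNA repair, serves as the test system; values reflect growth inhibition compared with vehicle.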

The nature of assay [5]: NCI Yeast Anticancer Drug Screen. Data for the bub3 strain (AID 167). To be noted: S. cerevisiae bub3 mutant strain, stronger effect = higher value. In outline:
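Yeast carrying a defined mutation is treated with each compound, and growth is compared with that of vehicle-exposed cells to give inhibition.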

Assay [6] in a line: NCI Yeast Anticancer Drug Screen. Data for the mlh1 rad18 strain (AID 175). The note with it: S. cerevisiae mlh1 rad18 strain growth inhibition, stronger effect = higher value. In outline:
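Steps: expose repair-defective yeast to compound; measure growth; express inhibition against vehicle-treated controls.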

Setting [7] is: at 5.0 µM (retest, dose inferred, filed as 0.5).
Setting [8] is: at 50.0 µM (retest, dose inferred, filed as 5.0).

`NNC(=O)NN=C(c1ccccc1)c1ccccc1`: the growth inhibition in assay [1] (setting [7]) was 0%; in assay [1] (setting [8]), 16%; in assay [1] (at 50.0 µM), 1.5%; in assay [2] (setting [7]), -2%; in assay [2] (setting [8]) it was 1%; in assay [2] (at 50.0 µM) it was -13.2%. Further, the growth inhibition was -3% in assay [3] (setting [7]); 0% in assay [3] (setting [8]); 11.4% in assay [3] (at 50.0 µM); 0% in assay [4] (setting [7]); -12% in assay [4] (setting [8]); -26.5% in assay [4] (at 50.0 µM). For the same compound, the growth inhibition was -4% in assay [5] (setting [7]); -1% in assay [5] (setting [8]); 3.95% in assay [5] (at 50.0 µM); -11% in assay [6] (setting [7]); 1% in assay [6] (setting [8]); 33.1% in assay [6] (at 50.0 µM).

With `O=C1C=CC(=O)c2c(O)c(N3CCN(CCO)CC3)c(Cl)c(O)c21`, the growth inhibition is 37% in assay [1] (setting [7]); 95% (active) in assay [1] (setting [8]); 84.7% (active) in assay [1] (at 50.0 µM); 33% in assay [2] (setting [7]); 99% (active) in assay [2] (setting [8]); 89.8% (active) in assay [2] (at 50.0 µM). Further, the growth inhibition in assay [3] (setting [7]) was 48%; in assay [3] (setting [8]) it was 99% (active); in assay [3] (at 50.0 µM) it was 90.7% (active); in assay [4] (setting [7]), 26%; in assay [4] (setting [8]) it was 82% (active); in assay [4] (at 50.0 µM), 86.8% (active). The growth inhibition in assay [5] (setting [7]) is 47%; in assay [5] (setting [8]) it was 98% (active); in assay [5] (at 50.0 µM), 88.5% (active); in assay [6] (setting [7]) it was 41%; in assay [6] (setting [8]), 98% (active); in assay [6] (at 50.0 µM), 88.8% (active).

In the case of `CC(C)C1(c2ccccc2)C(=O)c2ccccc2C1=O`, the growth inhibition in assay [1] (setting [7]) is -6%; in assay [1] (setting [8]), 42%; in assay [1] (at 50.0 µM) it was 71.8% (active); in assay [2] (setting [7]) it was -7%; in assay [2] (setting [8]) it was 50%; in assay [2] (at 50.0 µM) it was 77.5% (active). Further, the growth inhibition was -5% in assay [3] (setting [7]); 73% (active) in assay [3] (setting [8]); 84.7% (active) in assay [3] (at 50.0 µM); 2% in assay [4] (setting [7]); 10% in assay [4] (setting [8]); 68.2% in assay [4] (at 50.0 µM). The growth inhibition is -11% in assay [5] (setting [7]), 14% in assay [5] (setting [8]) and 79.2% (active) in assay [5] (at 50.0 µM).

Turning to `O=C1C=CC(=O)c2c(O)c(N3CCC[C@H]3CO)c(Cl)c(O)c21`, the growth inhibition was 20% in assay [1] (setting [7]); 90% (active) in assay [1] (setting [8]); 61.2% in assay [1] (at 50.0 µM); 14% in assay [2] (setting [7]); 90% (active) in assay [2] (setting [8]); 78.9% (active) in assay [2] (at 50.0 µM). Besides, the growth inhibition in assay [3] (setting [7]) was 19%; in assay [3] (setting [8]) it was 95% (active); in assay [3] (at 50.0 µM), 23.9%; in assay [4] (setting [7]), 13%; in assay [4] (setting [8]), 51%; in assay [4] (at 50.0 µM), 20%. Moreover, the growth inhibition in assay [5] (setting [7]) is 25%; in assay [5] (setting [8]) it was 97% (active); in assay [5] (at 50.0 µM), 34.5%.

Regarding `CCC(=O)OCN1C(=O)C=CC1=O`, the growth inhibition is 11% in assay [1] (setting [7]); 99% (active) in assay [1] (setting [8]); 99% (active) in assay [1] (at 50.0 µM); 3% in assay [2] (setting [7]); 100% (active) in assay [2] (setting [8]); 99.3% (active) in assay [2] (at 50.0 µM). The growth inhibition in assay [3] (setting [7]) is -4%; in assay [3] (setting [8]) it was 100% (active); in assay [3] (at 50.0 µM), 99.2% (active); in assay [4] (setting [7]), 14%; in assay [4] (setting [8]), 99% (active); in assay [4] (at 50.0 µM) it was 98.9% (active). Moreover, the growth inhibition in assay [5] (setting [7]) was 10%; in assay [5] (setting [8]), 100% (active); in assay [5] (at 50.0 µM), 99.3% (active); in assay [6] (setting [7]), 20%; in assay [6] (setting [8]), 99% (active); in assay [6] (at 50.0 µM) it was 99% (active).

For `COc1cc(N=Nc2cccc(S(N)(=O)=O)c2)c2ccccc2c1N`, the growth inhibition in assay [1] (setting [7]) was -6%; in assay [1] (setting [8]) it was 98% (active); in assay [1] (at 50.0 µM), 95.3% (active); in assay [2] (setting [7]) it was -2%; in assay [2] (setting [8]) it was 99% (active); in assay [2] (at 50.0 µM), 97.7% (active). The growth inhibition was 2% in assay [3] (setting [7]); 99% (active) in assay [3] (setting [8]); 97.4% (active) in assay [3] (at 50.0 µM); 34% in assay [4] (setting [7]); 98% (active) in assay [4] (setting [8]); 95.5% (active) in assay [4] (at 50.0 µM). The growth inhibition in assay [5] (setting [7]) was -5%; in assay [5] (setting [8]), 99% (active); in assay [5] (at 50.0 µM) it was 94.4% (active); in assay [6] (setting [7]) it was 5%; in assay [6] (setting [8]), 98% (active); in assay [6] (at 50.0 µM) it was 95.8% (active).

For the compound `CCCCCCCCC(C)c1ccccc1O` (stereo not drawn), the growth inhibition was -150% in assay [1] (setting [7]); 96% (active) in assay [1] (setting [8]); 99.7% (active) in assay [1] (at 50.0 µM); -53% in assay [2] (setting [7]); 98% (active) in assay [2] (setting [8]); 99.7% (active) in assay [2] (at 50.0 µM). For the same compound, the growth inhibition in assay [3] (setting [7]) was -68%; in assay [3] (setting [8]) it was 96% (active); in assay [3] (at 50.0 µM), 99.4% (active); in assay [4] (setting [7]), -62%; in assay [4] (setting [8]), 97% (active); in assay [4] (at 50.0 µM) it was 99.4% (active). The growth inhibition in assay [5] (setting [7]) is -56%; in assay [5] (setting [8]), 96% (active); in assay [5] (at 50.0 µM) it was 99.5% (active); in assay [6] (setting [7]), -151%; in assay [6] (setting [8]), 97% (active); in assay [6] (at 50.0 µM), 99.4% (active).

Regarding `CCC[CH2][Sn]([CH2]CCC)([O]C(=O)c1cccc(F)c1)[O]C(=O)c1cccc(F)c1`, the growth inhibition in assay [1] (setting [7]) is 26%; in assay [1] (setting [8]), 26%; in assay [1] (at 50.0 µM) it was 51.5%; in assay [2] (setting [7]), -2%; in assay [2] (setting [8]) it was -2%; in assay [2] (at 50.0 µM), 33.5%. The growth inhibition in assay [3] (setting [7]) is -1%; in assay [3] (setting [8]), -1%; in assay [3] (at 50.0 µM) it was 73.2% (active); in assay [4] (setting [7]), 10%; in assay [4] (setting [8]), 10%; in assay [4] (at 50.0 µM) it was 14.9%. Moreover, the growth inhibition was -2% in assay [5] (setting [7]), -2% in assay [5] (setting [8]) and 49.9% in assay [5] (at 50.0 µM).

On to `CNC(Cc1ccccc1)c1ccc(OC)c2ccccc12` (stereo not drawn), for which the growth inhibition is 3% in assay [1] (setting [7]); 9% in assay [1] (setting [8]); 18.2% in assay [1] (at 50.0 µM); 6% in assay [2] (setting [7]); -16% in assay [2] (setting [8]); 10.2% in assay [2] (at 50.0 µM). The growth inhibition in assay [3] (setting [7]) is -3%; in assay [3] (setting [8]), -10%; in assay [3] (at 50.0 µM), 14.8%; in assay [4] (setting [7]), -1%; in assay [4] (setting [8]) it was 11%; in assay [4] (at 50.0 µM), 7.7%. Moreover, the growth inhibition was 27% in assay [5] (setting [7]); 25% in assay [5] (setting [8]); 51.7% in assay [5] (at 50.0 µM); -2% in assay [6] (setting [7]); 40% in assay [6] (setting [8]); 21.6% in assay [6] (at 50.0 µM).

`O=C1c2ccccc2C(=O)c2sc(Nc3cccc(Cl)c3)nc21`: the growth inhibition was 93% (active) in assay [1] (setting [7]); 98% (active) in assay [1] (setting [8]); 89.6% (active) in assay [1] (at 50.0 µM); 93% (active) in assay [2] (setting [7]); 99% (active) in assay [2] (setting [8]); 92.2% (active) in assay [2] (at 50.0 µM). For the same compound, the growth inhibition in assay [3] (setting [7]) was 92% (active); in assay [3] (setting [8]) it was 99% (active); in assay [3] (at 50.0 µM), 93% (active); in assay [4] (setting [7]), 54%; in assay [4] (setting [8]) it was 98% (active); in assay [4] (at 50.0 µM), 89.9% (active). For the same compound, the growth inhibition in assay [5] (setting [7]) is 98% (active); in assay [5] (setting [8]), 97% (active); in assay [5] (at 50.0 µM) it was 90.6% (active).
